Sfp inh – blocks B. subtilis Sfp PPTase activity; Potency, µM, without a hit: largest response in the series, negative = inhibition, hits mostly inhibitors; AID 1490; 3.5% of 310,000 active; Biochemical Sfp PPTase activity, qHTS;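 further: the enzyme is Sfp with the accession as filed and its product quenches rhodamine fluorescence; 0% = enzyme reaction without inhibitor and -100% = no enzyme wells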
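Fluorescence-quenching assay with 15 nM Sfp, 5 uM rhodamine-CoA and 12.5 uM BHQ-2-labelled ybbR peptide in pH 7.6 Hepes/MgCl2 buffer. Enzyme was pre-incubated with compound for 15 min at room temperature. Rate was taken from the 30-min fluorescence change (525/598 nm).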
BAZ2B inh – BAZ2B (human) inhibition. Q9UIF8. AlphaScreen BAZ2B-H3K14Ac peptide displacement. Potency, µM (highest dose often 114 µM), for inactives: top-dose activity change, negative = inhibition, actives largely listed as inhibitors. 4.4% of 360,000 active. AID 504333; further: on the % scale 0 is the no-effect control and ±100 the full control effect; nearly all actives have a fitted effect of over 60% in size
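Inhibition is scored as reduced AlphaScreen emission. The BAZ2B/b-H3(5-23)K14Ac complex (50 nM each) in PBS pH 7.4, 0.01% Tween-20 meets compound (up to 110 uM) for 30 min at RT before bead addition.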
JMJD2A Tudor inh – blocks the human JMJD2A Tudor domain; AlphaScreen JMJD2A-Tudor / H3K4me3 peptide binding; Potency, µM (top dose mostly 114 µM), for the others: top-dose activity change, negative = inhibition, hits mostly inhibitors; 4.4% of 390,000 active; further: on the % scale 0 is the no-effect control and ±100 the full control effect; nearly all actives have a fitted effect of over 50% in size
G9a inh – G9a (human) methyltransferase inhibition; Q96KQ7; G9a H3K9 monomethylation, AlphaScreen, 2 h; Potency, µM (series often up to 102 µM), for inactives: top-dose activity, negative = inhibition, usual class: inhibitors; 8.8% of 350,000 active; further: on the % scale 0 is the no-effect control and ±100 the full control effect; nearly all actives have a fitted effect of over 75% in size
Target sequence (Q96KQ7 913-1193 limits assumed): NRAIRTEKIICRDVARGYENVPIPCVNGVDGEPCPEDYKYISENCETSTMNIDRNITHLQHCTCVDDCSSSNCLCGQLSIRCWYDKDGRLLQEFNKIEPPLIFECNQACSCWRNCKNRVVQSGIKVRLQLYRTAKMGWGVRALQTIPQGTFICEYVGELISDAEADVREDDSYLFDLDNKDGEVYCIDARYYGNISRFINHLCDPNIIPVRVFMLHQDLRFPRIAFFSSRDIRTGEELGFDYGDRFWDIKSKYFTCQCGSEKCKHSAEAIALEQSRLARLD
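AlphaScreen read-out: biotin-H3K9 peptide (500 nM) methylation by 20 nM enzyme with 20 uM SAM, 2 h at room temperature after 15 min compound preincubation; anti-monomethyl H3K9 antibody plus donor/acceptor beads, 10 min dark.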
HP1b chromo inh – inhibitors of HP1-beta chromodomain binding to methylated histone tails; P83916; AlphaScreen HP1-beta / biotin-H3K9me3 peptide binding; Potency, µM (titrated, usually from 114 µM), inactives show top-dose activity change, negative = inhibition, usual class: inhibitors; 0.56% of 390,000 active; AID 540317; further: nearly all actives have a fitted effect of over 70% in size
Target sequence (P83916 whole entry, looked up): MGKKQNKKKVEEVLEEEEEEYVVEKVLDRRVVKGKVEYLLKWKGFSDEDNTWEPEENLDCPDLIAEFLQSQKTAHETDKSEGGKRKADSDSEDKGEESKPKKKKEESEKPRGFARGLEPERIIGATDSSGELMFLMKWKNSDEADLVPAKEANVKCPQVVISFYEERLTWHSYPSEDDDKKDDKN
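HP1-beta protein (50 nM final) preincubated 30 min at room temperature with biotinylated H3(1-18)K9me3 peptide (50 nM) in PBS pH 7.4, 0.01% Tween-20, then compound added for 30 min. AlphaScreen streptavidin donor/nickel chelate acceptor beads (10 ug/mL final), 30 min dark, luminescence read.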
* marks the source's active call; other numbers are inactive results; ? = inconclusive; . = no result given; [ ] = dose if it differs, or a comment. Compounds with a hit are over-represented: about 12% of the library has one in this group of screens. The call rests on the fitted dose curve; in most records, active means well fitted curve in the direction sought with a large enough effect; inconclusive means small, poorly fitted or top-dose-only effect, or another doubt; inactive means no such curve, though single readings can be large; an effect the other way counts as inactive or inconclusive. Potency means the concentration at half of the fitted maximal effect.

SMILES	Sfp inh	BAZ2B inh	JMJD2A Tudor inh	G9a inh	HP1b chromo inh
N/C(=N\OC(=O)COc1ccc(Br)cc1)c1ccncc1	4%	6%	-4%	-4%[59 µM]	38%
COc1ccc(-c2nc(CSCC(=O)N3CCN(c4ccccc4F)CC3)c(C)o2)cc1	.	-36%	-25%	-35%[59 µM]	5%
CCN(CC)C(=S)SC1=CCS(=O)(=O)C1	79µM*	.	3%[11.4 µM]	20µM*	45%
COc1ccc(-c2ccc(OC)c(C3C4C=CCC(C)C4C(=O)N3Cc3ccccc3)c2)cc1OC (stereo not given)	-13%	.	-36%	.	5%
C/C(=C\C(=O)c1ccc(C)o1)Nc1ccc2c(c1)OCO2	-3%	?	?	?	-21%
CC1CCc2c(nc3ncnn3c2NCCN(C)C)C1 (stereo not given)	-10%	-25%	56µM*	4µM*	12%
COC(=O)c1ccc(/C=C/c2ccc3cccc(OC)c3n2)cc1	45µM*	23%	10%	33%[59 µM]	52%
O=C(O)CCc1ccc(-c2ccccc2)n1CC(=O)O	-16%	-19%	?	?	9%
CCOC(=S)SCc1cn2cccc(C)c2n1	?	-20%	-6%	32µM*	48%
CCCc1ccc(S(=O)(=O)N2CCN(Cc3ccco3)CC2)cc1	2%	-5%	-23%	.	10%
CC(C)(O)/C=C1/Oc2ccccc2C1N1CCCCC1 (stereo not given)	4%	-6%	-1%	50µM*	38%
O=C(NCc1ccccc1Cl)c1cc(=O)[nH]c2ccc(S(=O)(=O)N3CCCCC3)cc12	.	-24%	-5%	9%[59 µM]	39%
Cc1ccc(C(=O)Nc2cc(-c3nc4ncccc4o3)ccc2C)c(C)c1	.	-1%	-31%	1%[59 µM]	44%
CN(C)c1ccc(/C=C/c2ccc3ccccc3n2)cc1	?	50µM*	?	45µM*	5%
CCOc1ccc(-c2noc(CCCC(=O)NCC3CCCO3)n2)cc1OC (stereo not given)	3%	-5%	-16%	?	22%
Cc1ccccc1C(=O)Oc1cc(N)n(S(C)(=O)=O)n1	1%	-17%	-8%	-20%	40%
COc1ccc2c(Cl)c(C(=O)NCCc3ccc(S(N)(=O)=O)cc3)sc2c1	-8%	-27%	-2%	?	30%
COc1ccc(Cl)cc1Nc1nc(-c2sc(NC(=O)c3ccccc3)nc2C)cs1	3%	56µM*	.	35µM*	.
O=C(CCN1CCCCC1)c1ccccc1	2%	29%	-11%	?	30%
COc1ccc(NC(=O)CN2C(=O)c3ccccc3S2(=O)=O)cc1S(=O)(=O)N1CCOCC1	.	8%	-12%	50µM*	17%
CC(C)c1ccc(CCNC(=O)CCNS(=O)(=O)c2ccc(Br)cc2)cc1	.	5%	0%	19%[12.7 µM]	65%
CCCC(=O)Nc1cc(OC)c(NC(=S)Nc2ccc(CC)cc2)cc1OC	.	.	-32%	.	-1%
c1ccc2c(OCCCCN3CCCC3)cccc2c1	-11%	56µM*	40µM*	35µM*	?
CCC(CC)COC(=O)C1=C(C)NC(=O)NC1c1ccccc1Br (stereo not given)	5%	3%	-21%	22%[0.501 µM]	30%
CCOc1ccc(S(=O)(=O)N2CCCCC2)cc1NC(=O)CCNC(=O)c1ccco1	.	-4%	-5%	-6%	13%
SMILES	Sfp inh	BAZ2B inh	JMJD2A Tudor inh	G9a inh	HP1b chromo inh
Cc1nc(Nc2ccccc2F)c2oc3ccccc3c2n1	-3%	-36%	5%	32µM*	23%
COCCn1c(CNC(=O)c2cc(OC)c(OC)c(OC)c2)nc2cccnc21	.	-2%	-10%	-17%[59 µM]	28%[57 µM]
CN(C)/[N+]([O-])=N/Oc1cc(ON=[N+]([O-])N2CCN(c3ncccn3)CC2)c([N+](=O)[O-])cc1[N+](=O)[O-]	50µM*	.	-19%	.	53%
NC(=S)N=Nc1c(O)[nH]c2cc(F)c(F)cc12	45µM*	4%	-26%	6%[59 µM]	20%
CCCS(=O)(=O)N1CCN(CCCc2ccccc2)CC1	-11%	79µM*	5.6µM*	10µM*	?
c1cc2c(cc1NC1CCCCCC1)OCO2	?	40µM*	50µM*	7.9µM*	?
COc1ccc(-c2ncccc2O)cc1	7%	-1%	-4%	1%	13%
O=C1COc2ccc(NC(=O)c3ccccc3C(=O)O)cc2N1	79µM*	-17%	-9%	?	31%
COc1ccc(CS(=O)(=O)/C(Cl)=C(/Cl)C(=O)Nc2ccc(OC)nc2)cc1	1%	-7%	-21%	45µM*	27%
CCOC(=O)c1ncc2[nH]c3cccc(OC(C)C)c3c2c1C	-12%	.	.	-11%[59 µM]	.
COC(=O)[C@H](C)NC(=O)N1CCC(Cc2ccccc2)CC1	10%	-17%	-10%	2%	22%
CCCCOc1ccc(C(=O)Nc2ccc(C)cc2[N+](=O)[O-])cc1	-2%	?	?	-5%[2.33 µM]	-24%
COc1ccccc1Nc1nnc(SCC(=O)N2CCCC2=O)s1	5%	7%	-12%	?	34%
O=C(CCO)c1ccc(O)cc1	-7%	13µM*	20µM*	?	?
CSc1cccc(N2CC(C(=O)N(CC(C)C)c3c(N)n(Cc4ccccc4)c(=O)[nH]c3=O)CC2=O)c1 (stereo not given)	.	?	-29%	40µM*	26%
Cc1cc(Cl)ccc1NC(=O)C1CCN(S(=O)(=O)c2ccc3[nH]c(=O)ccc3c2)CC1	.	0%	-13%	-3%[59 µM]	27%[57 µM]
Cc1c(C(=O)Oc2cc(N)n(S(C)(=O)=O)n2)cccc1[N+](=O)[O-]	-27%	?	-22%	16µM*	8%
CN(C)S(=O)(=O)c1cccc(C(=O)C2=C3SC=C(c4ccccc4)N3CC2)c1	56µM*	-13%	-7%	?	35%
COc1cc(NC(=O)[C@H](C)NC(=O)N2CCn3c2nc2ccccc23)cc(OC)c1	-1%	50µM*	-24%	-11%	40%
COc1cc(C(=O)OCC(=O)Nc2c(F)c(F)c(F)c(F)c2F)cc(OC)c1OC	19%	13%	-16%	20%[59 µM]	8%
